Records with an inconclusive call do not appear. The source made the active and inactive calls. The call rests on the fitted dose curve; in most records, active means well fitted inhibition curve with a large enough effect; inconclusive means small, poorly fitted or top-dose-only effect; inactive means flat fitted curve, though single readings scatter. Residues, ends and D or L forms follow the SMILES beside them. *: point of attachment. Cbz = O=C(OCc1ccccc1)*
System: CRL-7250
Assay: Cytotoxic Profiling of Annotated Libraries Using Quantitative High-Throughput Screening (AID 1296008); further: nearly all actives have a fitted effect of over 60% in size
Conditions: Five cell lines viability, CellTiter-Glo ATP luminescence, 48-72 h; max response: active compounds read low
In short: (§1)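 Cells exposed to compounds for 48 or 72 hr at 37 degrees Celsius. Viability read as ATP-coupled luminescence with CellTiter-Glo after 10 min at room temperature.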
On the % scale 0 is the no-effect control and ±100 the full control effect; potency means the concentration at half of the fitted maximal effect.

Row | SMILES | max response | outcome | Potency
1 | c1ccc(CNc2nc(NCc3ccccc3)c3ccccc3n2)cc1 | -7.33% (inactive) |  | 
2 | CN(CC(=O)N(Cc1ccc(C2CCCCC2)cc1)c1ccc(C(=O)O)c(O)c1)S(=O)(=O)c1c(F)c(F)c(F)c(F)c1F |  | inactive | 
3 | Cc1ccc2nc(NCCN)c3ncc(C)n3c2c1 |  |  | 16.6 µM (active)
4 | COc1cc(C)c(C=CC(C)=CC=CC(C)=CC(=O)O)c(C)c1C | -4.27% (inactive) |  | 
5 | CC(=O)N1CCN(c2ccc(OCc3nn(C)c(C)c3-c3cccc4c(CCCOc5cccc6ccccc56)c(C(=O)O)n(Cc5cccnc5)c34)cc2)CC1 |  | inactive | 
6 | CC(=O)C1=C(O)C=C2Oc3c(C(C)=O)c(O)c(C)c(O)c3C2(C)C1=O (stereo unspecified) |  | inactive | 
7 | C=Cc1c(C)c2cc3nc(cc4[nH]c(cc5nc(cc1[nH]2)C(C)=C5CCC(=O)O)c(CCC(=O)OC)c4C)[C@@]1(C)C3=CC=C(C(=O)OC)[C@H]1C(=O)OC | 1.72% (inactive) |  | 
8 | NC[C@H]1O[C@H](O[C@H]2[C@@H](O)[C@@H](O[C@H]3O[C@H](CO)[C@@H](O)[C@H](N)[C@@H]3O)[C@H](N)C[C@@H]2N)[C@H](N)C[C@H]1O | -1.47% (inactive) |  | 
9 | O=C1NC(=O)[C@@H](c2cn3c4c(cccc24)CCC3)[C@H]1c1c[nH]c2ccccc12 |  |  | 13.2 µM (active)
10 | C[C@H](NC(=O)Cc1cc(F)cc(F)c1)C(=O)N[C@H](C(=O)OC(C)(C)C)c1ccccc1 | -1.21% (inactive) |  | 
11 | C[N+]1(C)[C@@H]2C[C@@H](OC(=O)C(O)(c3cccs3)c3cccs3)C[C@H]1[C@@H]1O[C@@H]12 |  | inactive | 
12 | OCC(O)C(O)C(O)CO (stereo unspecified) | -10.5% (inactive) |  | 
13 | C=C1C[C@@]2(O)O[C@@]3(C[C@H]2C(C)C)[C@H](C)CC[C@H]13 | -11.2% (inactive) |  | 
14 | Cc1cnc(Nc2ccc(N3CCN(C)CC3)cc2)nc1Nc1cccc(S(=O)(=O)NC(C)(C)C)c1 |  |  | 1.48 µM (active)
15 | O=C(c1ccc(F)cc1)N1CCC[C@H](c2nc(-c3ccc(F)cc3)no2)C1 | 3.37% (inactive) |  | 
16 | O=C(O)[C@H](CC(=O)N1C[C@@H]2CCCC[C@H]2C1)Cc1ccccc1 |  | inactive | 
17 | COc1ccc([C@@H]2CNC(=O)C2)cc1OC1CCCC1 |  | inactive | 

System: HEK293
Assay: as above
Conditions: Five cell lines viability, CellTiter-Glo ATP luminescence, 48-72 h; max response: active compounds read low
In short: as §1

Row | SMILES | Potency | max response | outcome
18 | COc1cc(C(=O)NC2CCN(C)CC2)ccc1Nc1ncc2c(n1)N(C1CCCC1)CCC(=O)N2C(C)C | 8.33 µM (active) |  | 
19 | Nc1nc2c(c(=O)[nH]1)N(C=O)[C@H](CNc1ccc(C(=O)N[C@@H](CCC(=O)O)C(=O)O)cc1)CN2 |  | -23.4% (inactive) | 
20 | O=C(O)C[C@H](O)C[C@H](O)C=Cc1c(C2CC2)nc2ccccc2c1-c1ccc(F)cc1 | 9.35 µM (active) |  | 
21 | CC(C)C[C@@H](C=O)NC(=O)[C@H](CC(C)C)NC(=O)[C@H](CC(C)C)NC(=O)OCc1ccccc1 (Cbz-Leu-Leu-Leu-aldehyde) | 1.05 µM (active) |  | 
22 | COC(=O)C=CC(=O)OC |  |  | inactive
23 | CC(C)(C)[C@H](NC(=O)c1ccc(N)c(Cl)c1)C(=O)N1CCC[C@@H]1C(=O)N[C@H](C#N)CC(=O)O |  | -9.49% (inactive) | 
24 | CCC(C=C[C@@H]1OC(=O)C=C[C@H]1C)=C[C@H](C)CC=CC(C)=C[C@@H](C)C(=O)[C@@H](C)[C@H](O)[C@@H](C)CC(C)=CC(=O)O | 0.0175 µM (active) |  | 
25 | CC[C@H]1OC(=O)[C@H](C)[C@@H](O[C@H]2C[C@@](C)(OC)[C@@H](O)[C@H](C)O2)[C@H](C)[C@@H](O[C@@H]2O[C@@H](C)C[C@H](N(C)C)[C@@H]2O)[C@](C)(O)C[C@@H](C)C(=O)[C@H](C)[C@@H](O)[C@]1(C)O |  | -7.85% (inactive) | 
26 | COc1cc(C[C@@H](CO)[C@H](CO)Cc2ccc(O)c(OC)c2)ccc1O |  | -2.88% (inactive) | 
27 | COc1cc(C=CC(=O)CC(=O)C=Cc2ccc(O)c(OC)c2)ccc1O | 24.1 µM (active) |  | 
28 | CN1C(C(=O)Nc2ccccn2)=C(O)c2sc(Cl)cc2S1(=O)=O |  |  | inactive
29 | Oc1ccc([C@@H]2Oc3ccc(O)cc3[C@@H]3CCC[C@@H]32)cc1 | 11.8 µM (active) |  | 
30 | Oc1cc2c(cc1O)C1c3ccc(O)c(O)c3OCC1(O)C2 (stereo unspecified) |  | 1.47% (inactive) | 
31 | Cn1c(Nc2ccc(C(F)(F)F)cc2)nc2cc(Oc3ccnc(-c4ncc(C(F)(F)F)[nH]4)c3)ccc21 | 26.4 µM (active) |  | 
32 | CNC(=O)Nc1ccc(-c2nc(N3CC4CCC(C3)O4)c3cnn(C4CCC5(CC4)OCCO5)c3n2)cc1 | 0.0066 µM (active) |  | 
33 | C=CC(=O)Nc1cccc(Nc2nc(NC3CCC(N(C)C)CC3)nc3c2ncn3C(C)C)c1 (stereo unspecified) | 1.32 µM (active) |  | 
34 | CC(=O)O[C@]1(C(C)=O)CC[C@H]2[C@@H]3C=C(C)C4=CC(=O)CC[C@]4(C)[C@@H]3CC[C@@]21C |  | -9.75% (inactive) | 
35 | CC1=C(C(=O)Nc2cc3cn[nH]c3cc2F)C(c2ccc(Cl)cc2F)N=C(c2ccnc(Cl)c2)N1 (stereo unspecified) | 13.2 µM (active) |  | 
36 | C[C@@H](NCc1cc2ccccc2[nH]1)c1cccc2ccccc12 |  | -2.05% (inactive) | 
37 | CC(=O)O[C@H]1C[C@@H]2CC[C@H]3[C@H]4C[C@H]([N+]5(C)CCCCC5)[C@@H](OC(C)=O)[C@@]4(C)CC[C@@H]3[C@@]2(C)C[C@H]1[N+]1(C)CCCCC1 |  | 0.173% (inactive) | 

Row | SMILES | Potency | max response | outcome
38 | C=CC[C@@H]1C=C(C)C[C@H](C)C[C@H](OC)[C@H]2O[C@@](O)(C(=O)C(=O)N3CCCC[C@H]3C(=O)O[C@H](C(C)=C[C@@H]3CC[C@H](O)[C@H](OC)C3)[C@@H](C)[C@@H](O)CC1=O)[C@@H](C)C[C@@H]2OC | 7.43 µM (active) |  | 
39 | C[C@@H]1C(=O)O[C@H]2CC34[C@H]5C[C@@H](C(C)(C)C)C36[C@H](OC(=O)[C@@H]6O)O[C@@]4(C(=O)O5)[C@]21O (stereo partly specified) |  | 3.06% (inactive) | 
40 | c1ccc(CNc2nc(NCc3ccccc3)c3ccccc3n2)cc1 | 14.8 µM (active) |  | 
41 | CN(CC(=O)N(Cc1ccc(C2CCCCC2)cc1)c1ccc(C(=O)O)c(O)c1)S(=O)(=O)c1c(F)c(F)c(F)c(F)c1F |  |  | inactive
42 | Cc1ccc2nc(NCCN)c3ncc(C)n3c2c1 | 4.18 µM (active) |  | 
43 | COc1cc(C)c(C=CC(C)=CC=CC(C)=CC(=O)O)c(C)c1C |  | -16.6% (inactive) | 
44 | CC(=O)N1CCN(c2ccc(OCc3nn(C)c(C)c3-c3cccc4c(CCCOc5cccc6ccccc56)c(C(=O)O)n(Cc5cccnc5)c34)cc2)CC1 |  | -15.3% (inactive) | 
45 | CC(=O)C1=C(O)C=C2Oc3c(C(C)=O)c(O)c(C)c(O)c3C2(C)C1=O (stereo unspecified) |  |  | inactive
46 | C=Cc1c(C)c2cc3nc(cc4[nH]c(cc5nc(cc1[nH]2)C(C)=C5CCC(=O)O)c(CCC(=O)OC)c4C)[C@@]1(C)C3=CC=C(C(=O)OC)[C@H]1C(=O)OC | 11.8 µM (active) |  | 
47 | NC[C@H]1O[C@H](O[C@H]2[C@@H](O)[C@@H](O[C@H]3O[C@H](CO)[C@@H](O)[C@H](N)[C@@H]3O)[C@H](N)C[C@@H]2N)[C@H](N)C[C@H]1O |  | 0.89% (inactive) | 
48 | O=C1NC(=O)[C@@H](c2cn3c4c(cccc24)CCC3)[C@H]1c1c[nH]c2ccccc12 | 0.662 µM (active) |  | 
49 | C[C@H](NC(=O)Cc1cc(F)cc(F)c1)C(=O)N[C@H](C(=O)OC(C)(C)C)c1ccccc1 |  | -28.5% (inactive) | 
50 | C[N+]1(C)[C@@H]2C[C@@H](OC(=O)C(O)(c3cccs3)c3cccs3)C[C@H]1[C@@H]1O[C@@H]12 |  | -10% (inactive) | 
51 | OCC(O)C(O)C(O)CO (stereo unspecified) |  | -3.06% (inactive) | 
52 | C=C1C[C@@]2(O)O[C@@]3(C[C@H]2C(C)C)[C@H](C)CC[C@H]13 |  | 0.867% (inactive) | 
53 | Cc1cnc(Nc2ccc(N3CCN(C)CC3)cc2)nc1Nc1cccc(S(=O)(=O)NC(C)(C)C)c1 | 4.69 µM (active) |  | 
54 | O=C(c1ccc(F)cc1)N1CCC[C@H](c2nc(-c3ccc(F)cc3)no2)C1 |  | -0.935% (inactive) | 
55 | O=C(O)[C@H](CC(=O)N1C[C@@H]2CCCC[C@H]2C1)Cc1ccccc1 |  | -4.31% (inactive) | 
56 | COc1ccc([C@@H]2CNC(=O)C2)cc1OC1CCCC1 |  | 2.8% (inactive) | 

Reference: PubChem BioAssay (NCATS)
